# Compound activity from PubChem BioAssay.
# Shown are actives, neighbours in structure and some others; about 9% of the full set was active somewhere.
# BAZ2B inh: qHTS Assay for Inhibitors of BAZ2B; Potency, µM (series often up to 114 µM), for inactives: top-dose activity change, negative = inhibition, most hits filed as inhibitors; Bromodomain adjacent to zinc finger domain protein 2B (Homo sapiens), Q9UIF8; AID 504333, 2011; AlphaScreen BAZ2B-H3K14Ac peptide displacement; 360,000 tested, 4.4% active; also: % is scaled to controls: 0 for no effect and ±100 for the full control effect; nearly all actives have a fitted effect of over 60% in size
#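 Inhibition is scored as reduced AlphaScreen emission. The BAZ2B/b-H3(5-23)K14Ac complex (50 nM each) in PBS pH 7.4, 0.01% Tween-20 meets compound (up to 110 uM) for 30 min at RT before bead addition.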
# HP1b chromo inh: HTS for Inhibitors of HP1-beta Chromodomain Interactions with Methylated Histone Tails; Chromobox protein homolog 1 (Homo sapiens), P83916; AlphaScreen HP1-beta / biotin-H3K9me3 peptide binding; Potency, µM (highest dose often 114 µM), inactives show at the top dose activity change, negative = inhibition, hits mostly inhibitors; 390,000 tested, 0.56% active; also: nearly all actives have a fitted effect of over 70% in size
#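 AlphaScreen: HP1-beta (50 nM) preformed 30 min with biotin-H3(1-18)K9me3 peptide (50 nM) in PBS pH 7.4, 0.01% Tween-20. Compound added for 30 min at RT, then streptavidin donor/nickel chelate acceptor beads (10 ug/mL) for 30 min.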
# G9a inh: qHTS Assay for Inhibitors of Histone Lysine Methyltransferase G9a | Histone-lysine N-methyltransferase EHMT2 (Homo sapiens), Q96KQ7 | G9a H3K9 monomethylation, AlphaScreen, 2 h | Potency, µM (doses to about 102 µM), without a hit: top-dose activity, negative = inhibition, actives largely listed as inhibitors | 350,000 tested, 8.8% active; also: % is scaled to controls: 0 for no effect and ±100 for the full control effect; nearly all actives have a fitted effect of over 75% in size
#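 AlphaScreen detection with an anti-monomethyl H3K9 antibody quantified product after a 2 h room-temperature reaction containing 500 nM biotinylated H3K9 peptide, 20 µM SAM and 20 nM enzyme, which had been preincubated 15 min with compound.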
# 12-LOX inh: Primary qHTS assay for inhibitors of human arachidonate 12S-lipoxygenase (ALOX12): Round 2; Potency, µM (top dose mostly 108 µM), inactives show at the highest dose activity change, negative = inhibition, actives largely listed as inhibitors; 580,000 tested, 1.1% active; purified 12hLO, xylenol orange hydroperoxide absorbance; also: % is scaled to controls: 0 for no effect and ±100 for the full control effect
# Target sequence (P18054 whole entry, looked up): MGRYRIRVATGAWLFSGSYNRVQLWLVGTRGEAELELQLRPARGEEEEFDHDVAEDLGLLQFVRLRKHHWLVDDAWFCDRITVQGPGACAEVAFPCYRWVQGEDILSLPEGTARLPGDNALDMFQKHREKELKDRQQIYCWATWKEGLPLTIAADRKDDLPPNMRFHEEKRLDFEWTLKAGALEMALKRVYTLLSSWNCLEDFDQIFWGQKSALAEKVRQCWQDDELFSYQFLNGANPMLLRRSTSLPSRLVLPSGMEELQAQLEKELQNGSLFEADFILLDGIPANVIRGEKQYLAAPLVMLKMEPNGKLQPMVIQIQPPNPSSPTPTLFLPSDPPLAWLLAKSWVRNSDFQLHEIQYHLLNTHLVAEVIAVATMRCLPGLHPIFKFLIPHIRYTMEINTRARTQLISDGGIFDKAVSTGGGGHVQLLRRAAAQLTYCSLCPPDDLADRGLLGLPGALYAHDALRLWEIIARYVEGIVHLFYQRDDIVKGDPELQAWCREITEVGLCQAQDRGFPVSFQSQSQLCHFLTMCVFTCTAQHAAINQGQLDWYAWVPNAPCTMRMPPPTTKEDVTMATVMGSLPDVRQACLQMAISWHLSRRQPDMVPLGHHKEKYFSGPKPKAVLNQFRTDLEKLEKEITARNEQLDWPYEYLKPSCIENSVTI
#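 Purified human 12hLO (150 nM final) in 25 mM Hepes, 0.01% Triton X-100, pH 7.0 was preincubated 15 min at room temperature with compound. Then 40 uM arachidonic acid was added, 30 min. Hydroperoxide was read by Fe-XO absorbance ratio 573/405 nm.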
# PLK1 PBD inh: qHTS for Inhibitors of PLK1-PDB (polo-like kinase 1 - polo-box domain): Primary Screen | Plk1 PBD binding of FITC phosphopeptide, fluorescence polarization | Potency, µM, for the others: max response, negative = inhibition, hits mostly inhibitors | 360,000 tested, 2.8% active | AID 720504, 2013; also: series mostly up to about 57 µM; % is scaled to controls: 0 for no effect and ±100 for the full control effect; nearly all actives have a fitted effect of over 65% in size
# JMJD2A Tudor: qHTS Assay for Inhibitors of JMJD2A-Tudor Domain; AlphaScreen JMJD2A-Tudor / H3K4me3 peptide binding; AID 504339, 2011; Lysine-specific demethylase 4A (Homo sapiens), O75164; Potency, µM (highest dose often 114 µM), for the others: at the highest dose activity change, negative = inhibition, hits mostly inhibitors; 390,000 tested, 4.4% active; also: % is scaled to controls: 0 for no effect and ±100 for the full control effect; nearly all actives have a fitted effect of over 50% in size
# Starred values were filed as active, the others as inactive; i = inactive; ? = inconclusive; . = no result shown; [ ] = dose if it differs, or a comment. Calls follow the shape of the dose curve; as a rule, active = well fitted curve in the direction sought with a large enough effect; inconclusive = small, poorly fitted or top-dose-only effect, or another doubt; inactive = no such curve, though single readings can be large; an effect the other way counts as inactive or inconclusive. Potency is read from the fitted curve at half-maximal effect.
SMILES,BAZ2B inh,HP1b chromo inh,G9a inh,12-LOX inh,PLK1 PBD inh,JMJD2A Tudor
Cc1cc(-c2nc(C)c(C(=O)NNS(=O)(=O)c3cccc(C(F)(F)F)c3)s2)no1,-8.7%,37.3%,.,-73.5%,-0.7%,-14.8%
CCN1C=C(Cc2ccc(OC)cc2)C2=C(C1)C(c1ccc(OC)cc1)C(C#N)=C(N)O2 (stereo not given),44.7µM*,-28.9%,?,17.8µM*,-9.6%,?
Cc1cc(C(=O)COC(=O)c2cc3ccccc3oc2=O)c(C)n1CC(F)(F)F,.,.,.,20.4%,.,.
Cn1c(=O)cc(C(=O)NC2CCCc3c2[nH]c2ccccc32)c2ccccc21 (stereo not given),.,.,.,39.8µM*,.,.
O=C(COc1ccc(Cl)cc1)Nc1nnc(-c2ccco2)o1,22.4µM*,26.0%,-29.5%,i,-6.5%,28.2µM*
Cc1ccc(CNc2ccc(CNc3ncn[nH]3)cc2)cc1,?,-7.0%,?,0.2%,-6.7%,?
COCCNC(=O)C1CCN(C(=O)c2cc3sccc3n2Cc2ccc(F)cc2)CC1,-29.9%,31.0%,6.2%,-3.6%,-2.1%,-3.3%
Cc1ccc(-c2noc(C3CCN(S(=O)(=O)c4ccc5c(c4)OCCO5)CC3)n2)o1,-6.1%,5.4%,15.8µM*,-4.5%,2.4%,-13.0%
C[C@@H]1NC(=O)[C@H](CC(N)=O)NC(=O)c2cc([N+](=O)[O-])cc(I)c2OCC[C@@H](C(=O)NC(CC(=O)O)C(N)=O)NC1=O (stereo not given in full),-37.6%,19.3%,28.2µM*,-12.9%,-19.1%,-32.4%
COc1ccc(OC)c(CNS(=O)(=O)c2cn(C)cn2)c1,-4.2%,36.4%,.,-2.1%,-7.4%,-15.3%
CCOC(=O)[C@]12CCC=C1N(Cc1ccc3c(c1)OCO3)C(=O)[C@H](CC(=O)NCCc1ccccc1OC)C2,.,.,.,39.8µM*,0.7%,.
COc1cccc(Nc2nn3c(=O)c4ccccc4nc3s2)c1,?,20.1%,-3.1%[0.501 µM],.,.,?
S=C(NCc1ccccc1)N/N=C/c1ccccn1,.,.,.,-28.6%,.,.
COc1ccc(C(CCN2CCCC(C)C2)c2c(OC)cc(OC)c3c2OC(=O)CC3c2cc(OC)c(OC)c(OC)c2)cc1 (stereo not given),-24.4%,6.8%,-5.8%[59 µM],.,6.1%,-21.4%
COc1cc(C(=S)N2CCCC2)cc(OC)c1OS(=O)(=O)c1ccc(NC(C)=O)cc1,-27.9%,?,31.6µM*,?,11.9µM*,?
Cc1nc2nc(SCC(=O)N3CCOCC3)nn2c(C)c1Cc1c(F)cccc1Cl,1.2%,27.0%,22.4µM*,0.8%,-14.3%,-14.6%
O=C(NCc1ccc(F)cc1)c1ccc2c(Cl)c3c(nc2c1)CCCC3,-12.0%,13.8%,-2.5%[59 µM],-14.3%,.,-21.5%
Cc1cc(N2CCN(c3ccccc3)CC2)n2nc(-c3ccco3)nc2n1,.,.,.,-2.8%,.,.
CC(=O)c1ccc(OCC(O)CN(C)Cc2cccs2)cc1 (stereo not given),50.1µM*,?,3.55µM*,?,-9.0%,7.94µM*
O=S(=O)(c1ccc2ccccc2c1)N1CCN(c2ccc(O)cc2)CC1,.,?,.,?,-4.8%,35.5µM*
Brc1cccc(OCCn2ccnc2)c1,39.8µM*,-15.6%,8.91µM*,?,?,3.55µM*
Cc1cc(C)nc(SCCC(=O)N(C)C)n1,-0.7%,39.0%,8.91µM*,0.0%,?,?
C[C@@H](CO)NC(=O)[C@H]1O[C@@H](n2ccc(=O)[nH]c2=O)[C@H](O)[C@@H]1O,.,.,.,12.6%,0.6%,.
O=C(OCc1ccccc1)N1CCC2CC1c1ccc(N3CCOCC3)cc12 (stereo not given),.,.,.,-1.6%,-10.8%,.
Cc1[nH]c2ccccc2c1/C=N\NC(=O)CNc1ccc2c(c1)OCO2,44.7µM*,?,10µM*,-15.1%,-1.7%,?
SMILES,BAZ2B inh,HP1b chromo inh,G9a inh,12-LOX inh,PLK1 PBD inh,JMJD2A Tudor
CC(=O)Nc1ccc2nc(-c3ccccc3C)oc2c1,.,.,.,3.9%,.,.
Nc1nonc1C(=O)N/N=C/c1cccc([N+](=O)[O-])c1,5.6%,8.1%,15.3%[59 µM],-3.8%,-0.9%,-4.2%
O=C(O)C1=C(C2CCCCC2)C(=O)c2ccccc21,.,14.9%,.,-14.6%,3.3%,-13.9%
COc1cc(OC)c(C(=O)Nc2nnc(C)s2)cc1OC,.,.,.,-1.5%,.,.
COc1cc(/C=C(\C#N)c2nc3ccccc3[nH]2)cc(OC)c1O,39.8µM*,-35.6%,10µM*,?,109.8%,?
CCC(C)NC(=O)c1ccccc1NC(=O)C1COc2ccccc2O1 (stereo not given),-1.8%,32.0%,2.3%,-0.1%,-1.0%,-13.4%
CCCOc1ccc(N2C(=O)CC(NCCNc3ccc([N+](=O)[O-])cn3)C2=O)cc1 (stereo not given),-26.3%,32.9%,12.6µM*,-9.8%,6.4%,-18.4%
COCCN(C)C[C@H]1C[C@H](CO)CN(C(=O)c2ccc(Cl)c(F)c2)C1,.,.,.,4.9%,.,.
CCN(CC)CCNC(=O)Cn1cnc2sc(C)c(S(=O)(=O)N3CCN(c4ncccn4)CC3)c2c1=O,14.1%,10.8%,-0.5%,1.4%,-5.2%,-15.7%
Cn1cnc([N+](=O)[O-])c1Sc1ncnc2nc[nH]c12,-4.6%,21.3%,16.2%[12.7 µM],?,1.8%,2.8%
Cc1ccccc1CN1CCc2c(OCC(=O)N3CCCCC3)cccc2C1=O,-33.7%,-15.6%,-22.2%,-5.1%,29.9µM*,?
COc1cccc(OC)c1C(=O)Nc1nnc(C(F)(F)F)s1,.,.,.,-3.3%,.,.
